The whole screen tested about 69,000 compounds, of which about 8,600 (12%) showed an effect of 50% or more. Many of the other results were omitted from the sample, so strong results are more common in it than they were.

This assay concerns Plasmodium berghei. Briefly: Screen against P. berghei liver stage (PbLuc), transformed with Luciferase, at 10uM. Type of assay: functional, HepG2. As to conditions: tested at 10 uM.
With `CC1CC(=O)c2cnc3nc(N4CCOCC4)[nH]c(=O)c3c2C1` (stereo unspecified), the INHIBITION is given as 22%.
The figure for `CCN(CC)C(=O)c1ccn(COc2ccc(F)cc2)n1` is 1.04%; for `O=C(CN(C1=NCCCC1)c1ccccc1)c1ccc2c(c1)OCCO2` it is 33.3%; for `COc1ccc(-c2n[nH]c(C)c2CC(=O)NCCN2CCOCC2)cc1` it is 29.3%.
The figure for `Fc1cnc(N2CCCn3cnc(COc4cccnc4)c3C2)nc1` is 4.68%; for `O=C(NC[C@]12COC[C@H]1CN(Cc1nccs1)C2)c1ccsc1` it is 7.31%.
The figure for `Clc1cc(CN2CCCC2Cn2cncn2)c2ncccc2c1` (stereo unspecified) is 22.9%; for `OC1CN(Cc2cccc(N3CCOCC3)c2)Cc2ccccc21` (stereo unspecified) it is 28.7%.
Consider `CN(C)Cc1cnc2n1CCN(C(=O)Cc1ccsc1)CC2`, for which the INHIBITION amounted to 11.3%.
With `Cc1nc(C)n(C2CCCN(C(=O)Cc3csc(C(C)C)n3)C2)n1` (stereo unspecified), the INHIBITION is listed as 26.4%.
The value for `CCC(=O)Nc1ccc(F)cc1OC` was 27.6%.
With `COc1c(C2CCCN2CC(=O)NCc2ccccn2)c(C)nn1C` (stereo unspecified), the INHIBITION was 19.6%.
The value for `O=C(NCc1ccc(Cl)cc1)N1CCN(CC(O)C2CC2)CC1` (stereo unspecified) was 25.9%.
The figure for `CCc1nnc(CN(C)C[C@@H]2CCCN3CCCC[C@H]23)o1` is 5.46%.
Take `CC(C(=O)NCCCN1CCN(c2ccccc2)CC1)n1cncn1` (stereo unspecified): the INHIBITION was -16%.
Turning to `Cc1cc(N2CCOC(c3ccc(N(C)C)cn3)C2)nc(N)n1` (stereo unspecified), the INHIBITION is listed as -0.6%.
For `c1ccc2oc(CN3CCCCC3Cn3cncn3)nc2c1` (stereo unspecified), the INHIBITION worked out at 55.4%.
Regarding `Cc1cnc(N2C[C@H]3CCN(CC4CC4)C[C@H]3C2)nc1`, the INHIBITION is given as -21.7%.
Regarding `COc1c(CNC(c2ccccc2)c2nccn2C)c(C)nn1C` (stereo unspecified), the INHIBITION is reported as 39.4%.
The value for `NCC1Cc2cc(Oc3cc(F)c(CN4CCCC4)c(F)c3)ccc2O1` (stereo unspecified) was 74%; that for `Cc1ccc(CN(C)Cc2nc3ccc(F)cc3[nH]2)cn1` was 44.2%; that for `CC1COC2(CCN(C(=O)Cc3ccncc3)CC2)C1` (stereo unspecified) was 62.9%.
As to `CCOc1ccc(C(=O)NC2CC2)cc1C`, the INHIBITION turned out to be 57%.
The figure for `Cc1cc(C)n2ncc(CN3CCC(Cn4cc(CO)nn4)CC3)c2n1` is 20.1%; for `Nc1nccc(C2CCCN(CC3CC3)C2)n1` (stereo unspecified) it is 23%.
The value for `CS(=O)(=O)N1CCC(Nc2ccc(C#N)c(C(F)(F)F)c2)CC1` was -11.7%.
The value for `CCSCC(C)NCc1cn2ccccc2n1` (stereo unspecified) was -20%; that for `CS(=O)(=O)c1cc(Cl)cnc1C1CCCN(C(=O)C2CCOCC2)C1` (stereo unspecified) was 30.65%; that for `Cc1ccc(C(=O)NCCCN(C)S(C)(=O)=O)cc1-n1cccc1` was 12.9%.
Regarding `Cc1ccc(-n2nnc(C(=O)NCC3(CO)CC3)c2C2CC2)cc1`, the INHIBITION was 33.3%.
Consider `CN1CCC(c2cncc(C(=O)NCc3ccc(F)cc3)n2)CC1`, for which the INHIBITION is on record as -3.02%.
`COc1ccc(OC)c(-n2nnnc2SCC2CCCCO2)c1` (stereo unspecified): the INHIBITION amounted to 20.9%.
The figure for `CCN(C)CC(=O)N1CCCC(c2nnc(CN3CCOCC3)n2C)C1` (stereo unspecified) is 55.7%; for `CCOCC(=O)N1C[C@@H](O)[C@H](NC(C)=O)C1` it is 4.41%; for `CN1N=C(C(=O)N(Cc2ccco2)C2CCCC2)CCC1=O` it is 46.1%.
The figure for `Fc1cccc(CN2CCC(c3n[nH]c4ncccc34)CC2)c1F` is 42.6%; for `Cc1cnn(CCCNC(=O)NCCC(=O)Nc2ccccc2)c1` it is 22.6%.
On to `CC(C)CCN1Cc2c(C(=O)O)ncn2-c2ccccc2S1(=O)=O`, for which the INHIBITION stood at 31.8%.
For the compound `c1cnc(N2CCN(CCn3ccnc3-c3ccncc3)CC2)nc1`, the INHIBITION is 50.5%.
The value for `Cn1cc(-c2cnc(N3CCOCC3)nc2)cc1C(=O)NC1CC1` was -1.55%.
The value for `CC[C@H]1CN(C(=O)c2cccc(-n3cnnc3)n2)CC[C@@]1(C)O` was -0.71%.
The figure for `Cn1cccc1CN(C(=O)Cc1cccs1)C1CC1` is 6.54%; for `Cc1cnn(CC2CCN(CC(O)c3ccccc3Cl)CC2)c1` (stereo unspecified) it is 57.2%.
On to `O=C(Nc1cccnc1)NC(CCCO)c1ccccc1` (stereo unspecified), for which the INHIBITION is recorded as 14.1%.
Consider `Cc1c(Cl)cccc1NC(=O)N1CCN(Cc2ccccn2)CC1`, for which the INHIBITION is recorded as 64.3%.
The figure for `CC(=O)c1cc(CN2C[C@@H]3CC[C@H]2CN(S(=O)(=O)N(C)C)C3)cs1` is 80.1%.
The figure for `NC(=O)c1sc2ccccc2c1C1CCN(S(=O)(=O)N2CCOCC2)C1` (stereo unspecified) is -24.4%; for `CS(=O)(=O)N1CC[C@H]2OCC[C@@]2(C(=O)NCCc2ccccn2)C1` it is 38.5%; for `Cc1nnc(Nc2cccc(C3CCCN(Cc4ncc[nH]4)C3)n2)s1` (stereo unspecified) it is 62.9%.
Turning to `O=C(c1ccncc1Cl)N1CCN(Cc2ccco2)C(CCO)C1` (stereo unspecified), the INHIBITION is 16.2%.
The value for `Cc1cn2c(n1)CCC(NS(=O)(=O)c1ccc(C)s1)C2` (stereo unspecified) was 34.4%; that for `CCc1nc(C2CCCN2C(=O)c2cnns2)no1` (stereo unspecified) was 29.765%.
The figure for `COCCN1CCC(CNC(=O)Nc2ccc(SC(F)(F)F)cc2)C1` (stereo unspecified) is 66.5%; for `COc1cccc(-c2cc(NCc3cscn3)n(C)n2)c1` it is -40.5%; for `O=C(NCc1cccs1)[C@H]1CC[C@@H]2[C@@H](CCN2c2ncccn2)O1` it is -50.8%.
The figure for `O=C(O)C1CN(Cc2cccc(-c3ccccn3)c2)CCO1` (stereo unspecified) is -1.45%.
With `O=S(=O)(N1CCOCC1)N1CCCC(c2ccccn2)C1` (stereo unspecified), the INHIBITION is on record as 15.99%.
In the case of `CCCc1nn(Cc2ccc(Br)s2)c(=O)o1`, the INHIBITION was 40.5%.
The value for `CSCc1ccc(N2CCC(C(O)CC(C)C)CC2)nc1` (stereo unspecified) was 67.4%.
Consider `Cc1cc(C)c(C(=O)N(C)CCN(C)C(=O)OC(C)(C)C)[nH]1`, for which the INHIBITION is listed as 11.4%.
For `Cc1nn(C)c(Cl)c1C1CCCN1C(=O)c1ccc2c(c1)COC2` (stereo unspecified), the INHIBITION is 7.12%.
Take `CCN(CC)C(=O)Nc1ccc(C(=O)N(C)C)c(C)c1`: the INHIBITION was determined as 19.7%.
The value for `CC(=O)N1CCCN(C(=O)c2oc(Br)cc2C)CC1` was 58.5%; that for `Cc1ccc(NC(=O)CNC(C)CN2CCCCC2)c(F)c1` (stereo unspecified) was 63.8%.
Consider `COCC(=O)N1CC[C@H]2C[C@H](c3nc(C)no3)O[C@@H]2C1`, for which the INHIBITION was determined as -41.2%.
The value for `CC(C)c1nccn1C1CCCN(C(=O)CN(C)C2CC2)C1` (stereo unspecified) was 19.6%.

The values above are taken from ChEMBL document CHEMBL4513216, “Probing the Open Global Health Chemical Diversity Library for Multistage-Active Starting Points for Next-Generation Antimalarials” (ACS Infect Dis, 2020).
